From PubChem
The sample as a whole holds a higher share of hits than the screen did.
D1 allo mod: D1 CRE-luciferase signal change, two-sided – cell-based, HEK293 D1, dopamine EC30, D1 allosteric modulator project, primary screen; D(1A) dopamine receptor (Homo sapiens), P21728; dopamine EC30 potentiation; actives deviate in either direction; B-score at 10 µM; 5.9% of 58,000 active;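 active means luminescence count or its row- and column-corrected plate score outside the 99.7% band of the plate's sample wells, on either side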
Calb biofilm kill: clotrimazole potentiators killing Candida biofilms, primary screen, with clotrimazole, Alamar Blue | C. albicans biofilm + clotrimazole | inhibition, % at 6 µM | 0.14% of 85,000 active | AID 834, 2007;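 active means inhibition above 20%; inactive means inhibition below 20%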;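 further: preformed 24 hr biofilms exposed to compound for 48 hr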
PLAP activator: PLAP enzyme activators, biochemical, luminescence, HTS | Alkaline phosphatase, placental type (Homo sapiens), P05187 | purified PLAP enzyme, luminescent substrate read-out; stronger effect = higher value | activation fold at 20 µM | 1.2% of 96,000 active | AID 696, 2007; in the data active means activation fold above about 2
HePTP inh: inhibitors of human HePTP phosphatase, primary screen, biochemical, absorbance, leukemia target | Tyrosine-protein phosphatase non-receptor type 7 (Homo sapiens), P35236 | recombinant HePTP phosphatase activity, OD absorbance | inhibition, % at 20 µM | 0.64% of 110,000 active | AID 521, 2006; in the data active means inhibition above about 50%
hDAT+cocaine: changed hDAT dopamine uptake under cocaine IC80, either direction, primary screen, cocaine antagonist project, cell-based, LLC-PK1 hDAT, [14C]-dopamine uptake, MLSMR; AID 449768, 2010; Sodium-dependent dopamine transporter (Homo sapiens), Q01959; 1.3% of 110,000 active; LLC-PK1 hDAT cells, [14C]-dopamine uptake with cocaine IC80; actives deviate in either direction; B-score at 10 µM;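 active means Z score or B-score, a plate-position-corrected score, falls beyond the plate's 99.7% confidence bounds, in either direction; inactive means both scores lie inside the 99.7% bounds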
TNAP act DEA: human TNAP enzyme activators, primary screen, biochemical, luminescent, intermediate phosphate acceptor level. Alkaline phosphatase, tissue-nonspecific isozyme (Homo sapiens), P05186. purified TNAP, CDP-star luminescence, 100 mM DEA, 30 min; stronger effect = higher value; scale: 0 levamisole-inhibited, 1 vehicle-only enzyme. activation factor at 20 µM. 64,000 tested, under 10 active;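 active means activation factor of at least 2 at 20 µM, relative to controls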
Target sequence (P05186 whole entry, looked up): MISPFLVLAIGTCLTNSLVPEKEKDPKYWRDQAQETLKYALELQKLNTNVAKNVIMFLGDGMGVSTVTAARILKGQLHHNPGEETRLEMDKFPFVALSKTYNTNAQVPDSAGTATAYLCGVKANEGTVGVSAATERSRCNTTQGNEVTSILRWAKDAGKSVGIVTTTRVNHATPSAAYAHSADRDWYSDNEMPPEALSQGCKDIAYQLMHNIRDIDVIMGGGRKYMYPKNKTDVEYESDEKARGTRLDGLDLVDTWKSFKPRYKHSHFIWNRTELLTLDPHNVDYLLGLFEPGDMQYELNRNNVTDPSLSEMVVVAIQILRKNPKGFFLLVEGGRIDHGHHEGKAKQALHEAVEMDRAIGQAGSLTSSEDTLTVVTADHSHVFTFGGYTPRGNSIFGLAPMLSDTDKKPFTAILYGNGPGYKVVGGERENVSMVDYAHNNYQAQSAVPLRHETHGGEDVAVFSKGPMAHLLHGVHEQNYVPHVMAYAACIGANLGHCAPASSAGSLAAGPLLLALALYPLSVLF
D1 mod confirm: D1 receptor positive allosteric modulators, retest, confirmation, cell-based, HEK293 D1, CRE-luciferase, duplicate; luminescence at 10 µM; shares compounds with D1 allo mod; 88% of 2,200 active; AID 642, 2007; dopamine EC30 potentiation; stronger effect = higher value;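 active means luminescence in either of two replicates above the same-plate mean plus 3 SD of the low-dose dopamine control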
D1 no dopamine: D1 receptor agonism without dopamine, confirmation, mechanism study for D1 allosteric modulator project, cell-based, HEK293 D1, CRE-luciferase, secondary assay 1. shares compounds with D1 allo mod. luminescence, no dopamine; stronger effect = higher value. luminescence at 10 µM. 0.8% of 1,900 active. AID 646, 2007; in the data active means luminescence above about 3900
Isoprot counter: isoproterenol response counter-screen activity for D1 modulators; shares compounds with D1 allo mod; HEK293 D1 CRE-luciferase, isoproterenol EC30 counter-screen; stronger effect = higher value; luminescence at 10 µM; 63% of 2,200 active; AID 647;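 active means luminescence in either replicate above plate mean of wells with a partly effective reference agonist dose plus 3 SD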;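 further: isoproterenol raises cAMP through native beta-adrenoceptor Gs so signal bypasses D1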
Numbers stand for hits; n = inactive; x = no result shown.

SMILES	D1 allo mod	Calb biofilm kill	PLAP activator	HePTP inh	hDAT+cocaine	TNAP act DEA	D1 mod confirm	D1 no dopamine	Isoprot counter
CCOC(=O)C1CCCCN1Cc1cc(Cl)ccc1O (stereo not drawn)	4	n	n	n	n	n	8896	x	2724
COc1ccc(OC)c(S(=O)(=O)N2CCC(C(=O)NCCc3ccccc3)CC2)c1	x	n	n	x	n	x	x	x	x
CCOC(=O)c1sc(N(Cc2ccccc2)C(=O)CSc2nnc(C3CC3)n2N)nc1C	6.16	n	n	n	n	n	18736	n	4272
Cc1ccccc1/C(=C1\OC(=O)c2ccccc21)[N+](=O)[O-]	x	x	x	n	x	x	x	x	x
COc1cc(OC)cc(C(=O)N2CCN(C(=O)c3ccccc3OC)CC2)c1	x	x	x	n	x	x	x	x	x
COc1cc(OC)cc(C(=O)Nc2ccccc2C(=O)N2CCCC2)c1	x	n	n	x	n	x	x	x	x
Cn1c(=O)[nH]c(=O)c2c1nc(Sc1ccccc1)n2CCc1ccccc1	9.22	n	n	n	n	n	20140	n	6588
COCCNc1ncnc2nc[nH]c12	n	n	n	n	n	n	x	x	x
CCOC(=O)C1=C(O)/C(=C/c2ccc(-c3ccccc3)cc2)SC1=Nc1ccc(OC)cc1	x	x	x	n	x	x	x	x	x
Cn1c(=O)n(CC(=O)O)c(=O)c2c1nc1n2CCS1	5.7	n	n	n	n	n	n	n	n
COC(=O)c1ccccc1NC(=O)CN1CCC(NC(=O)c2ccccc2C)CC1	4.2	n	n	n	n	n	9492	n	3456
O=C(c1cccs1)N(Cc1ccccn1)Cc1ccco1	10.4	x	n	n	n	n	13228	n	4076
CCn1c(SCC(=O)N2CCCCC2)nnc1-c1ccc(S(=O)(=O)N2CCN(C)CC2)cc1	n	n	n	n	n	n	x	x	x
CC(C)Oc1ccc(C(=O)N(CN2CCCC2=O)c2ccc(F)cc2)cc1	4.45	n	n	n	n	n	n	n	n
Cc1[nH]c(=O)c(C#N)c2c1COC(C)(C)C2	x	x	x	n	x	x	x	x	x
CCCCCCC1C(C#N)=C(N)OC2=C1C(=O)CC(C)(C)C2 (stereo not drawn)	3.7	n	x	n	n	n	12024	n	3280
Clc1ccc(Cn2ncc3c(N4CCCCC4)ncnc32)cc1	n	n	n	n	n	n	x	x	x
O=C(Nc1ccc(Cl)cc1Cl)c1cc2nc(-c3ccccc3)cc(C(F)(F)F)n2n1	x	x	x	n	x	x	x	x	x
O=C1OC(c2ccc(F)cc2)=N/C1=C\c1ccc(OC(=O)c2ccccc2Cl)cc1	x	x	x	n	x	x	x	x	x
CCN(CC)c1ccc(/C=C(\C#N)C(=O)Nc2ccc(OC)cc2)c(OC)c1	x	x	x	n	x	x	x	x	x
O=C1OCCC1Sc1ncnc2sc3c(c12)CCC3 (stereo not drawn)	5.2	n	x	n	n	n	7272	n	n
COc1cc(-c2nn3c(-c4ccccc4)nnc3s2)cc(OC)c1OC	3.3	n	n	n	2.7	n	14804	n	5412
CCCc1cc2c(=O)c(-c3ccc4c(c3)OCCO4)coc2cc1OC(=O)c1ccco1	x	n	n	x	n	x	x	x	x
CCN(CC(=O)Nc1cccc(Br)c1)Cc1nc2ccccc2c(=O)[nH]1	x	x	n	x	n	x	x	x	x
CC(C)OC(=O)C(C#N)c1nc2ccccc2nc1N1CCCC1 (stereo not drawn)	9.95	n	x	n	n	n	20752	n	3776
SMILES	D1 allo mod	Calb biofilm kill	PLAP activator	HePTP inh	hDAT+cocaine	TNAP act DEA	D1 mod confirm	D1 no dopamine	Isoprot counter
CC(C)(C)c1cc(/C=N/Nc2nnc3c(n2)[nH]c2ccccc23)cc(C(C)(C)C)c1O	x	x	x	n	x	x	x	x	x
Cc1ccc(N2C(=O)NC(=O)/C(=C\c3sccc3C)C2=O)cc1	x	x	x	n	x	x	x	x	x
CCOc1ccc(NC(=O)c2cccc(Oc3ccccc3)c2)c([N+](=O)[O-])c1	x	x	x	n	x	x	x	x	x
CC1(C)Cc2c(c(-c3ccccc3)[nH]c(=O)c2C#N)CO1	7.2	n	n	n	n	n	17304	n	4284
CCCCCn1c(SCC(=O)OC)nc2c1c(=O)[nH]c(=O)n2C	4.2	n	n	n	n	n	14176	n	n
O=C1Nc2ccccc2C1=Cc1nc2ccccc2c(=O)n1-c1ccccc1[N+](=O)[O-]	x	x	x	n	x	x	x	x	x
O=C1c2cccc3cccc(c23)C(=O)N1/N=C/c1ccco1	x	x	x	n	x	x	x	x	x
COc1ccc(CCNC2CC(=O)N(c3ccc(OC)cc3)C2=O)cc1 (stereo not drawn)	x	x	x	n	x	x	x	x	x
O=c1nc(-c2ccccc2)c2cc(Cl)ccc2[nH]1	6.7	n	n	n	n	n	9072	x	2836
Cc1cc(C)n(-c2nnc3n2N=C(c2c[nH]c4ccccc24)CS3)n1	9.8	n	n	n	n	n	10564	n	3500
NC(=O)C1CCN(c2nc(-c3ccccc3)nc3ccccc23)CC1	15	n	n	n	n	n	24116	n	7580
O=C(Nc1ccccc1)c1ccccc1NC(=O)C1CCCCC1	x	x	n	x	n	x	x	x	x
CCOC(=O)CSCC(NC(=O)OC(C)(C)C)C(=O)OCC (stereo not drawn)	x	x	n	x	n	x	x	x	x
COCC(=O)Nc1c(C(=O)Nc2ccccc2OC)oc2ccccc12	n	n	n	n	n	n	x	x	x
Cc1cc(C)n(-c2nc(C)nc(NCc3ccccc3)n2)n1	6.72	n	n	n	n	n	14476	n	3492
